Source: PubChem BioAssay AID1159580 (chemical genetic matrix, 2015)
The campaign covered roughly 5,500 compounds. About 2,000 (36%) were called active. Roughly 18% stayed inconclusive and do not appear here. Rule as the data show it: active = normalized growth mostly below about 0.91 (no sharp cut-off); inconclusive = no clear call, values can overlap the other calls; inactive = mostly above about 0.92. This is one part of the list.

Assay: chemical genetic growth profiling, strain panel (AID 1159580);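 also: tested at 20 µM; growth read once vehicle control cultures reached saturation at 30 °C; 1 = growth at the plate median or of vehicle wells; lower values mean less growth of the strain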
Conditions: growth OD

Measured: normalized growth

COc1ccc(C(Cl)=C(c2ccc(OC)cc2)c2ccc(OC)cc2)cc1
inactive: S. cerevisiae deletion strains, locus YKL009W, strain mrt4, stronger effect = lower value 1.02 | S. cerevisiae deletion strains, locus YKL068W, stronger effect = lower value 1.02 | S. cerevisiae deletion strains, locus YKL085W, strain MDH1 (second series), stronger effect = lower value 0.98 | S. cerevisiae deletion strains, locus YKL085W, strain MDH1, stronger effect = lower value 0.98 | S. cerevisiae deletion strains, locus YKL160W, strain elf1, stronger effect = lower value 0.993 | S. cerevisiae deletion strains, locus YKL190W, strain CNB1, stronger effect = lower value 1.01 | S. cerevisiae deletion strains, locus YKR001C, strain vps1, stronger effect = lower value 1.01 | S. cerevisiae deletion strains, locus YKR026C, strain gcn3, stronger effect = lower value 1.01 | S. cerevisiae deletion strains, locus YKR091W, strain srl3, stronger effect = lower value 1.04 | S. cerevisiae deletion strains, locus YLL001W, strain dnm1, stronger effect = lower value 1.01 | S. cerevisiae deletion strains, locus YLL026W, stronger effect = lower value 1 | S. cerevisiae deletion strains, locus YLL041C, strain sdh2, stronger effect = lower value 1.02 | S. cerevisiae deletion strains, locus YLR027C, strain aat2, stronger effect = lower value 1.04 | S. cerevisiae deletion strains, locus YLR039C, strain RIC1, stronger effect = lower value 1.01 | S. cerevisiae deletion strains, locus YLR058C, strain SHM2, stronger effect = lower value 1.02 | S. cerevisiae deletion strains, locus YLR102C, strain apc9, stronger effect = lower value 1.02 | S. cerevisiae deletion strains, locus YLR113W, strain HOG1, stronger effect = lower value 0.97 | S. cerevisiae deletion strains, locus YLR221C, strain rsa3, stronger effect = lower value 0.995 | S. cerevisiae deletion strains, locus YLR258W, strain gsy2, stronger effect = lower value 1.02 | S. cerevisiae deletion strains, locus YLR262C, strain YPT6 (second series), stronger effect = lower value 1.07 | S. cerevisiae deletion strains, locus YLR262C, strain YPT6, stronger effect = lower value 1.02 | S. cerevisiae deletion strains, locus YLR268W, strain sec22, stronger effect = lower value 1.01 | S. cerevisiae deletion strains, locus YLR320W, strain mms22, stronger effect = lower value 1.01 | S. cerevisiae deletion strains, locus YLR330W, strain CHS5, stronger effect = lower value 1.01 | S. cerevisiae deletion strains, locus YLR342W, strain FKS1 (second series), stronger effect = lower value 0.988 | S. cerevisiae deletion strains, locus YLR342W, strain FKS1, stronger effect = lower value 1.01 | S. cerevisiae deletion strains, locus YLR357W, strain rsc2, stronger effect = lower value 1.04 | S. cerevisiae deletion strains, locus YLR370C, strain arc18, stronger effect = lower value 0.972 | S. cerevisiae deletion strains, locus YLR371W, strain rom2, stronger effect = lower value 1.03 | S. cerevisiae deletion strains, locus YLR384C, strain iki3, stronger effect = lower value 1.01 | S. cerevisiae deletion strains, locus YLR418C, strain cdc73, stronger effect = lower value 1.06 | S. cerevisiae deletion strains, locus YML016C, strain PPZ1, stronger effect = lower value 1.02 | S. cerevisiae deletion strains, locus YML032C, strain rad52, stronger effect = lower value 1 | S. cerevisiae deletion strains, locus YML120C, strain ndi1, stronger effect = lower value 0.982 | S. cerevisiae deletion strains, locus YML124C, strain tub3, stronger effect = lower value 1.03 | S. cerevisiae deletion strains, locus YMR058W, strain fet3, stronger effect = lower value 1.05 | S. cerevisiae deletion strains, locus YMR078C, strain ctf18, stronger effect = lower value 1.03 | S. cerevisiae deletion strains, locus YMR125W, strain sto1, stronger effect = lower value 1.01 | S. cerevisiae deletion strains, locus YMR129W, stronger effect = lower value 0.998 | S. cerevisiae deletion strains, locus YMR205C, strain PFK2, stronger effect = lower value 1.03 | S. cerevisiae deletion strains, locus YMR223W, strain ubp8, stronger effect = lower value 1.02 | S. cerevisiae deletion strains, locus YMR231W, strain pep5, stronger effect = lower value 1.02 | S. cerevisiae deletion strains, locus YMR263W, strain SAP30, stronger effect = lower value 1.04 | S. cerevisiae deletion strains, locus YMR307W, strain GAS1, stronger effect = lower value 1 | S. cerevisiae deletion strains, locus YNL067W, strain RPL9B, stronger effect = lower value 1.03 | S. cerevisiae deletion strains, locus YNL071W, strain lat1, stronger effect = lower value 1.03 | S. cerevisiae deletion strains, locus YNL128W, strain TEP1, stronger effect = lower value 1.03 | S. cerevisiae deletion strains, locus YNL183C, strain NPR1, stronger effect = lower value 0.905 | S. cerevisiae deletion strains, locus YNL209W, strain ssb2, stronger effect = lower value 1 | S. cerevisiae deletion strains, locus YNL233W, strain BNI4, stronger effect = lower value 1.02 | S. cerevisiae deletion strains, locus YNL248C, strain rpa49, stronger effect = lower value 0.962 | S. cerevisiae deletion strains, locus YNL250W, strain rad50, stronger effect = lower value 1.05 | S. cerevisiae deletion strains, locus YNL271C, strain bni1, stronger effect = lower value 1.01 | S. cerevisiae deletion strains, locus YNL298W, strain CLA4, stronger effect = lower value 1.01 | S. cerevisiae deletion strains, locus YNL307C, strain MCK1, stronger effect = lower value 1.02 | S. cerevisiae deletion strains, locus YNL322C, strain KRE1 (second series), stronger effect = lower value 1.03 | S. cerevisiae deletion strains, locus YNR049C, strain mso1, stronger effect = lower value 0.977 | S. cerevisiae deletion strains, locus YNR052C, strain pop2, stronger effect = lower value 1.02 | S. cerevisiae deletion strains, locus YOL006C, strain TOP1, stronger effect = lower value 1.12 | S. cerevisiae deletion strains, locus YOL012C, strain htz1 1.9 | S. cerevisiae deletion strains, locus YOL147C, strain pex11, stronger effect = lower value 1.02 | S. cerevisiae deletion strains, locus YOR001W, strain rrp6, stronger effect = lower value 1.04 | S. cerevisiae deletion strains, locus YOR061W, strain CKA2, stronger effect = lower value 1.01 | S. cerevisiae deletion strains, locus YOR069W, strain VPS5, stronger effect = lower value 1.02 | S. cerevisiae deletion strains, locus YOR070C, strain gyp1, stronger effect = lower value 1.02 | S. cerevisiae deletion strains, locus YOR080W, strain dia2, stronger effect = lower value 0.995 | S. cerevisiae deletion strains, locus YOR083W, strain WHI5, stronger effect = lower value 1.02 | S. cerevisiae deletion strains, locus YOR106W, strain vam3, stronger effect = lower value 1.07 | S. cerevisiae deletion strains, locus YOR136W, strain idh2, stronger effect = lower value 1.01 | S. cerevisiae deletion strains, locus YOR144C, strain elg1, stronger effect = lower value 1.01 | S. cerevisiae deletion strains, locus YOR184W, strain ser1, stronger effect = lower value 1 | S. cerevisiae deletion strains, locus YOR231W, strain MKK1, stronger effect = lower value 0.981 | S. cerevisiae deletion strains, locus YOR265W, strain rbl2, stronger effect = lower value 0.996 | S. cerevisiae deletion strains, locus YOR270C, strain vph1, stronger effect = lower value 1.09 | S. cerevisiae deletion strains, locus YOR290C, strain snf2, stronger effect = lower value 1 | S. cerevisiae deletion strains, locus YOR316C, strain cot1, stronger effect = lower value 1.02 | S. cerevisiae deletion strains, locus YPL051W, strain arl3, stronger effect = lower value 0.99 | S. cerevisiae deletion strains, locus YPL055C, strain LGE1, stronger effect = lower value 1.01 | S. cerevisiae deletion strains, locus YPL078C, strain atp4, stronger effect = lower value 1.04 | S. cerevisiae deletion strains, locus YPL106C, strain sse1, stronger effect = lower value 1.01 | S. cerevisiae deletion strains, locus YPL240C, strain hsp82, stronger effect = lower value 0.989 | S. cerevisiae deletion strains, locus YPL241C, strain CIN2, stronger effect = lower value 1.01 | S. cerevisiae deletion strains, locus YPL256C, strain CLN2, stronger effect = lower value 0.964 | S. cerevisiae deletion strains, locus YPR119W, strain clb2, stronger effect = lower value 1.02 | S. cerevisiae deletion strains, locus YPR141C, strain kar3, stronger effect = lower value 1.02 | S. cerevisiae deletion strains, locus YPR163C, strain tif3, stronger effect = lower value 1.03 | S. cerevisiae deletion strains, locus YPR167C, strain met16, stronger effect = lower value 1.02 | S. cerevisiae deletion strains, strain wtn01, stronger effect = lower value 1.02 | S. cerevisiae strains, strain wild type, stronger effect = lower value 1.02
